Screens: PubChem, National Center for Advancing Translational Sciences (NCATS)
Shiga inhibitor – inhibitors of Shiga toxin in Vero cells | 290,000 compounds, 9.2% hits | inhibition, % at 38.7 µM | Vero cells, Shiga toxin protein synthesis inhibition reporter; in the data active = inhibition mostly above about 28%, no sharp cut-off; inactive = mostly below about 43%; note: 0% is about no effect
SARS PLpro yeast – inhibitors of SARS-CoV papain-like protease in yeast; S. cerevisiae expressing SARS-CoV PLpro, growth rescue; 330,000 compounds, 0.19% hits; Potency, µM (titrated, usually from 32.9 µM), for the others: at the highest dose activity, positive = growth rescue, hits mostly activators; note: potency is the fitted concentration of half-maximal effect; 0% is about no effect; nearly all actives have a fitted effect of over 55% in size
Cycloheximide cs – affects cycloheximide protein synthesis inhibition readout, counter-screen; cell reporter, cycloheximide protein synthesis inhibition counterscreen; max response, %; 300,000 compounds, 12% hits; AID 2314; in the data active = max response mostly above about 13%, no sharp cut-off; inactive = mostly below about 14%; note: read at 38.3 µM for the half of the compounds with a filed dose; 0% is about no effect
NS1 inh – influenza NS1 inhibition; Potency, µM (titrated, usually from 46.1 µM), inactives show top-dose activity, positive = more growth; 270,000 compounds, 0.4% hits; note: potency is the fitted concentration of half-maximal effect; actives are rising curves; nearly all actives have a fitted effect of over 50% in size
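OD600 was taken as the measure of yeast growth restored by compound in an NS1-expressing S. cerevisiae strain. Cells had been washed out of glucose medium and diluted 1:100 into galactose -URA medium, pH 6.0.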
* marks the source's active call; other numbers are inactive results; ? = inconclusive; / = not tested or not shown. Sampled rows, rich in hits. Any-hit rate of the full collection: about 12%. Unless noted, calls come from the whole dose curve.

SMILES	Shiga inhibitor	SARS PLpro yeast	Cycloheximide cs	NS1 inh
CCN(C(=O)COC(=O)c1cc(C)n(-c2ccc(F)cc2)c1C)C1CCS(=O)(=O)C1 (stereo unspecified)	-7	7%	4	1%
CCOc1cccc2sc(=NC(=O)CCS(=O)(=O)c3ccccc3)n(CC)c12	-3	?	-2	-3%
Cn1ncc2c(Nc3ccc4ccccc4c3)ncnc21	81*	-3%	33*	-32%
COC(=O)c1cccc(NC(=O)Nc2ccc(Cl)cc2)c1	48*	-1%	28*	-3%
C/C(=N\NC(=O)c1ccccc1F)c1ccc2c(c1)Nc1ccccc1S2	65*	-14%	34*	10%
COC(=O)c1ccc(/C=N/Nc2nc3ccccc3[nH]2)cc1	151*	-1%	47*	-5%
Cc1ccc(CNc2oc(-c3ccco3)nc2C#N)cc1	15	13%	10	-54%
CC(=O)N1c2ccc(S(=O)(=O)N3CCC(C(=O)NC(C)c4ccccc4)CC3)cc2CC1C (stereo unspecified)	-5	8%	2	5%
N#Cc1ccccc1OCC(=O)NNC(=O)CCC1CCCC1	/	0%	/	/
COc1cc(Br)cc(/C=C/c2ccc3cccc(O)c3n2)c1O	75*	0%	32*	8%
Cc1ccc(-c2nc3ncccn3c2Nc2ccc3c(c2)OCO3)o1	11	5%	20*	4%
CC(=O)C1=C(C)Nc2ncnn2C1c1ccccc1OCc1ccccc1 (stereo unspecified)	-11	4%	-2	-5%
c1ccc(CCc2nc(-c3ccccn3)no2)cc1	125*	-9%	31*	?
O=C(N/N=C/c1ccccn1)c1cc(C2CC2)[nH]n1	111*	-4%	38*	-1%
OCC1(CC2CCCCO2)CCN(Cc2cccc(O)c2)CC1 (stereo unspecified)	-9	1%	0	2%
Cn1ccnc1SCC(=O)Nc1ccc2ccccc2c1	48*	-7%	42*	-8%
O=[N+]([O-])c1ccc(Nc2ccc(F)cc2)nc1	32*	7%	15*	-15%
Cc1cc(C(=O)N/N=C/c2ccc(O)c([N+](=O)[O-])c2)n[nH]1	-3	-12%	-1	1%
COc1cc([N+](=O)[O-])ccc1NC(=O)COC(=O)C1=NN(c2ccccc2)C(=O)CC1	/	-2%	/	/
CCN1CCN(CC(=O)N/N=C/c2ccc(F)cc2F)CC1	-8	-14%	1	-10%
Cc1ccc(Oc2ncccc2N)c2c1CCC2	13	-2%	-2	-7%
Cc1ccc(N2CCN(c3cc(C)nc4nc(C)nn34)CC2)c(C)c1	-26	10%	-2	-52%
CC(C)N=Cc1c(O)[nH]c2ccccc12	-27	-3%	-1	-21%
Cn1nc(OC(=O)Nc2ccc(Cl)cc2)cc1C(F)(F)F	22	-8%	17*	3%
O=c1c2ccccc2ncn1CCCOc1ccccc1[N+](=O)[O-]	82*	-2%	26*	-14%
SMILES	Shiga inhibitor	SARS PLpro yeast	Cycloheximide cs	NS1 inh
COc1cccc(-c2noc(CCC(=O)Nc3cccnc3)n2)c1	77	0%	25*	-12%
CC(NCCC1(C(C)C)CCOC(C)(C)C1)c1cccs1 (stereo unspecified)	27	0%	8.8*	-2%
Cc1cc(-c2n[nH]c(=S)n2/N=C/C(Cl)=C/c2ccccc2)n[nH]1	38*	-20%	39*	?
COc1ccc(C(=O)OCn2nnc3ccccc3c2=O)cc1	29	6%	21	/
CCOC(=O)c1nc(-c2ccccc2)oc1N1CCOCC1	-29	0%	-2	-3%
Cc1cccc(C)c1OCc1cc(C(=O)N2CCC(c3ccncc3)CC2)no1	58*	-13%	37*	-24%
Cc1ccc(N=Nc2ccc3ccccc3c2O)cc1	/	3%	44*	30%
Cc1ccc2oc(/N=C(\N)NC(=O)C3CC3)nc2c1	65*	-2%	55*	-1%
Cc1c(OCC(=O)NCCN2CCOCC2)ccc2c(-c3ccccc3)cc(=O)oc12	0	-1%	-3	-15%
CCOC(=O)CNC(=O)c1ccc2c(c1)OCCO2	59*	-4%	46*	3%
CC(=O)c1ccc(N2CCN(S(=O)(=O)c3cc4[nH]c(=O)c(=O)[nH]c4cc3C)CC2)cc1	24*	/	19*	-4%
O=C1CS/C(=C/C(=O)c2cccc(Cl)c2)N1	56	-4%	27*	/
Nc1ccccc1SCc1cn2cccnc2n1	80*	-1%	24*	-14%
CCC(C)NC(=O)c1cc2c(=O)n(CC)c3ccccc3c2s1 (stereo unspecified)	9	1%	12*	-1%
Nc1nc(CN2CCN(c3ccccc3F)CC2)nc(N2CCCc3ccccc32)n1	-10	1%	-1	-5%
CCCOc1ccc(C(=O)CCNc2cccc(Cl)c2)cc1	130*	3%	25*	/
CCc1cc(C(=O)c2ccc(C)cc2)c(NC(=O)CCl)s1	73*	-35%	49*	-51%
C/C=N/NC(=O)CCNC(=O)c1ccccc1	12	-11%	5	?
O=C(CC(=O)Nc1cccc(F)c1)Nc1cccc(F)c1	17	2%	-2	-32%
O=C(Nc1ccccc1C(=O)O)c1cccc(NC(=O)c2ccccc2Cl)c1	/	-3%	2	2%
NC(=O)c1c(/N=C/c2cccs2)sc2c1CCCC2	21	-1%	10*	-1%
CC(Sc1nnc(-c2ccncc2)n1C)C(=O)Nc1nccs1 (stereo unspecified)	-7	2%	-5	3%
CC(C)C[C@H](N)c1nnc(S(=O)(=O)Cc2ccc(F)cc2)o1	71	-17%	42*	-63%
Cc1ccc(NC(=O)NNC(=O)c2cccs2)cc1	38*	5%	17*	0%
COc1ccc(OC)c(NCc2nnc(-c3ccccc3)o2)c1	-4	2%	-1	30%
SMILES	Shiga inhibitor	SARS PLpro yeast	Cycloheximide cs	NS1 inh
CC(C)NS(=O)(=O)c1ccc(CCC(=O)Nc2cc(Cl)ccc2Oc2ccccc2)cc1	-7	11%	-3	10%
CC(C)C1Nc2ccc(C(=O)NCc3ccco3)cc2NC1=O (stereo unspecified)	-3	-1%	-4	2%
COc1ccc(/C=N/Nc2nonc2N)c(OC)c1	47	0%	14	/
CSCc1c(C(=O)Nc2ccc3c(c2)OCO3)oc2ccccc12	60*	-4%	19*	-8%
CC(C)NC(=O)CN1CCN(C(=O)c2ccc3oc(CCCc4ccccc4)nc3c2)CC1	28	-1%	20*	-12%
Cc1ccccc1OCC(=O)Nc1nnc(C2CCCC2)s1	29	3%	1	0%
O=C(Nc1ccc2c(c1)OCCO2)c1ccc(Cl)cc1Cl	/	2%	24*	2%
OCc1cc(Br)ccc1OCc1nc2ccccc2s1	82*	1%	45*	2%
COc1cccc(NC(=O)Nc2nc(SC)ns2)c1	100*	-9%	54*	-10%
COc1ccc(C(=O)Nc2nc3ccccc3s2)c(OC)c1	-20	-20%	-7	-28%
